From PubChem BioAssay AID686979 (National Center for Advancing Translational Sciences (NCATS), 2013)
Out of some 420,000 compounds screened, about 50,000 (12%) were called active. About 26% were inconclusive and are not listed. This excerpt belongs to a sample that is enriched for actives. A number with no mark means an inactive call. Calls follow the shape of the dose curve; as a rule, active = well fitted inhibition curve with a large enough effect; inconclusive = small, poorly fitted or top-dose-only effect; inactive = flat fitted curve, though single readings scatter.

test: qHTS for Inhibitors of human tyrosyl-DNA phosphodiesterase 1 (TDP1): qHTS in cells in presence of CPT; settings: chicken DT40 Tdp1-/-;hTDP1 cells + 20 nM CPT, ATP luminescence, 48 h; series mostly up to 46.2 µM; activity change, negative = growth inhibition: at the top concentration; also: nearly all actives have a fitted effect of over 55% in size
Procedure, shortened: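 Chicken DT40 Tdp1-/- cells stably complemented with human TDP1 were seeded at 400 cells/well in medium containing 20 nM camptothecin, exposed to pin-transferred compounds, and grown at 37 °C for at least 48 hr. Viability was read as ATP luminescence.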
% is scaled to controls: 0 for no effect and ±100 for the full control effect; potency is read from the fitted curve at half-maximal effect.

Row | SMILES | activity change, negative = growth inhibition | Potency
1 | S=C(c1ccccc1)N1CCCC1 | 11.6% | 
2 | CCn1c(SCc2cccc(C(=O)O)c2)nnc1-c1ccc(Cl)cc1 | 4.66% | 
3 | Cc1cc(C(=O)OCC(=O)N2C(C)CCCC2C)c2ccccc2n1 (configuration not stated) | 2.32% | 
4 | COC(=O)c1sc2[nH]c(=S)n(N)c(=O)c2c1C | -11.5% | 
5 | Cc1cc(C)c(CN2CCN(C(=O)Cn3ccc(NC(=O)OCc4ccccc4)nc3=O)CC2)c(C)c1 |  | 5.17 µM (active)
6 | CN1CCCCCC1C(=O)NCCN1Cc2ccccc2OC(c2ccsc2)C1 (configuration not stated) | 11.9% [at 9.04 µM] | 
7 | Cc1nn(C)cc1/C=C1\CCC/C(=C\c2cn(C)nc2C)C1=O |  | 15.8 µM (active)
8 | COC(=O)c1ccc(CNC(=O)c2ccc(S(=O)(=O)N3CCCCCC3)cc2)cc1 | -1.03% | 
9 | COc1ccc(C(=O)NC2CC(C)(C)NC(C)(C)C2)cc1OC | 1.23% | 
10 | COc1ccc(C(=O)NCC2CCCCC2)cc1S(=O)(=O)N1CCCC1 | 3.05% | 
11 | N#Cc1ccc(OCC(=O)NC(=O)NC2CCS(=O)(=O)C2)cc1 (configuration not stated) | -2.01% | 
12 | O=C(Cc1cccs1)Nc1ccc([N+](=O)[O-])cc1 | -28.9% | 
13 | COc1cc(Nc2nc3ccc(Cl)cc3n3cnnc23)cc(OC)c1OC |  | 20.6 µM (active)
14 | Cc1ccccc1OCC(O)CN1CCN(c2ccccn2)CC1 (configuration not stated) | 2.2% | 
15 | O=C(CCCn1c(=O)c2sccc2n(CC(=O)NCC2CCCO2)c1=O)NCc1ccco1 (configuration not stated) | 2.51% | 
16 | COc1ccc(C(=O)OCC(=O)Nc2cccc(C(C)=O)c2)cc1OC | -1.13% | 
17 | c1ccc2c(c1)C(=NC1CCCCC1)NC2=NC1CCCCC1 |  | 18.4 µM (active)
18 | c1ccc2c(C[n+]3csc4ccccc43)cccc2c1 |  | 0.92 µM (active)
19 | O=C(c1ccc2c(c1)C(=O)N(Cc1ccncc1)C2=O)N1CCN(S(=O)(=O)c2ccc(OC(F)(F)F)cc2)CC1 | 0.443% | 
20 | O=C1CN(C(=O)COc2c(Cl)cccc2Cl)c2ccccc2N1 | -15.5% | 
21 | CC(NS(=O)(=O)c1ccc(Br)cc1)C(=O)NCC1CCCO1 (configuration not stated) | -1.17% | 
22 | Cc1ccc(S(=O)(=O)N2CC[C@H]3[C@@H](C2)C(=O)C[C@@H](c2ccccc2)N3S(=O)(=O)c2ccc(C)cc2)cc1 | -12.4% | 
23 | COc1ccc(-c2onc3ccc(C(C)=O)cc23)cc1 | -25.5% | 
24 | CCS(=O)(=O)N1CCCC(C(=O)NCc2ccc(C)cc2)C1 (configuration not stated) | -12.6% | 
25 | COc1ccccc1/C=C/CN1CCC(CO)(Cc2ccccc2)CC1 | -38.5% | 
26 | Cc1cc(Cl)ccc1NC(=S)NCCCN1CCCC1=O | 23.4% | 

Row | SMILES | activity change, negative = growth inhibition | Potency
27 | CN1C2CCC1CC(NC(=O)c1ccc([N+](=O)[O-])cc1)C2 (configuration not stated) | -12.4% | 
28 | COc1ccc(C(=O)NCCSc2ccccc2C)cc1 | -12.7% | 
29 | Cc1ccc(NC(=O)NC(=O)CSc2nnc(-c3ccc(OC(F)F)cc3)n2N)c(C)c1 | -7.91% | 
30 | CNS(=O)(=O)c1ccc(N2CCCC2=O)c([N+](=O)[O-])c1 | 21.4% | 
31 | COc1ccc(CCNC(=O)c2c3c(nc4ccccc24)C(=O)N(C2CCCCC2)C3)cc1OC |  | 20.6 µM (active)
32 | CC1(C)CC(=O)c2cnc3nc4ccccc4n3c2C1 | -28.7% | 
33 | Cc1cc(C)c(S(=O)(=O)NN=C2c3ccccc3[C@H]3Cc4csc[n+]4[C@@H]23)c(C)c1 |  | 29.1 µM (active)
34 | CCn1c(COc2c(C)cccc2C)nnc1SCc1nc2ccccc2c(=O)[nH]1 | -29.2% | 
35 | Cc1ccc(S(=O)(=O)NC[C@H]2O[C@@H](n3cnc4c(N)ncnc43)[C@H](O)[C@@H]2O)s1 | 0.238% | 
36 | COC(=O)CSc1nc2ccccc2c(=O)n1Cc1ccccc1 | 0.481% | 
37 | CCSC1=NCCN1C(=O)c1ccc(S(=O)(=O)N(CC)CC)cc1 | 9.95% | 
38 | COc1ccnc2c1c(=O)n(Cc1cccc(F)c1)c(=O)n2C | -11.8% | 
39 | COc1ccccc1NC(=O)CSc1nnc(Cn2nnc(-c3ccccc3)n2)n1-c1ccccc1 |  | 18.4 µM (active)
40 | COc1ccccc1OCc1ccc(C(=O)NC(C)c2ccccc2)o1 (configuration not stated) | 1.09% | 
41 | CCOC(=O)c1cc(NC(=O)c2cccnc2)cc(C(=O)OCC)c1 | -8.88% | 
42 | COc1cc(/C=C2/C(=O)NN(c3cccc(Cl)c3)C2=O)cc(Br)c1O | -0.608% | 
43 | O=C(Oc1ccc(F)cc1)N1CCOCC1 | -16.2% | 
44 | CNC(=O)CN1C(=O)NC(c2ccccc2)(c2ccccc2)C1=O | -0.402% | 
45 | CS(=O)(=O)c1ccc(Cl)c(NC(=O)COC(=O)c2ncc(Cl)c(Cl)c2Cl)c1 | 0.632% | 
46 | COc1ccc(Cl)cc1NC(=O)CN(C)CC(=O)Nc1ccc2c(c1)OCO2 | -29.4% | 
47 | CCCOc1ccc(F)cc1-c1cc(C(=O)NCc2ccc(F)cc2)[nH]n1 |  | 14.6 µM (active)
48 | COC(=O)c1ccc(CN2C(=O)C(Cc3ccccc3)ON=C2c2ncccc2C)o1 (configuration not stated) | -16.6% | 
49 | Cc1nc2ccccc2c(=O)n1NC(=O)c1ccc(Cl)c([N+](=O)[O-])c1 | -1.58% | 
50 | COc1ccc(CNC(=O)CN(Cc2ccccc2Cl)C(=O)c2csnn2)cc1 | 12.5% | 
51 | Cc1cc(-c2csc(N)n2)c(C)n1Cc1ccccc1 | -21.8% | 
52 | CN(CC(=O)Nc1ccc(S(=O)(=O)N2CCCC2)cc1)Cc1ccc(Cl)c(Cl)c1 | -74.4% | 
